Screening data as filed in PubChem.
A selection: hits, their analogues and other compounds. The true share with any hit is near 14%.
USP10 inh = inhibitors of human USP10 deubiquitinase. Ubiquitin carboxyl-terminal hydrolase 10 (Homo sapiens), Q14694. purified USP10, Ub-rhodamine fluorescence, 60 min. inhibition, % at 20 µM. 47,000 compounds, 1.1% hits. AID 1645856, 2021
USP8 inh = inhibitors of human USP8 deubiquitinase; inhibition, % at 20 µM; AID 1645853, 2021; 47,000 compounds, 4.2% hits; purified USP8, Ub-rhodamine cleavage fluorescence, 30 min; Ubiquitin carboxyl-terminal hydrolase 8 (Homo sapiens), P40818
Target sequence (P40818 whole entry, looked up): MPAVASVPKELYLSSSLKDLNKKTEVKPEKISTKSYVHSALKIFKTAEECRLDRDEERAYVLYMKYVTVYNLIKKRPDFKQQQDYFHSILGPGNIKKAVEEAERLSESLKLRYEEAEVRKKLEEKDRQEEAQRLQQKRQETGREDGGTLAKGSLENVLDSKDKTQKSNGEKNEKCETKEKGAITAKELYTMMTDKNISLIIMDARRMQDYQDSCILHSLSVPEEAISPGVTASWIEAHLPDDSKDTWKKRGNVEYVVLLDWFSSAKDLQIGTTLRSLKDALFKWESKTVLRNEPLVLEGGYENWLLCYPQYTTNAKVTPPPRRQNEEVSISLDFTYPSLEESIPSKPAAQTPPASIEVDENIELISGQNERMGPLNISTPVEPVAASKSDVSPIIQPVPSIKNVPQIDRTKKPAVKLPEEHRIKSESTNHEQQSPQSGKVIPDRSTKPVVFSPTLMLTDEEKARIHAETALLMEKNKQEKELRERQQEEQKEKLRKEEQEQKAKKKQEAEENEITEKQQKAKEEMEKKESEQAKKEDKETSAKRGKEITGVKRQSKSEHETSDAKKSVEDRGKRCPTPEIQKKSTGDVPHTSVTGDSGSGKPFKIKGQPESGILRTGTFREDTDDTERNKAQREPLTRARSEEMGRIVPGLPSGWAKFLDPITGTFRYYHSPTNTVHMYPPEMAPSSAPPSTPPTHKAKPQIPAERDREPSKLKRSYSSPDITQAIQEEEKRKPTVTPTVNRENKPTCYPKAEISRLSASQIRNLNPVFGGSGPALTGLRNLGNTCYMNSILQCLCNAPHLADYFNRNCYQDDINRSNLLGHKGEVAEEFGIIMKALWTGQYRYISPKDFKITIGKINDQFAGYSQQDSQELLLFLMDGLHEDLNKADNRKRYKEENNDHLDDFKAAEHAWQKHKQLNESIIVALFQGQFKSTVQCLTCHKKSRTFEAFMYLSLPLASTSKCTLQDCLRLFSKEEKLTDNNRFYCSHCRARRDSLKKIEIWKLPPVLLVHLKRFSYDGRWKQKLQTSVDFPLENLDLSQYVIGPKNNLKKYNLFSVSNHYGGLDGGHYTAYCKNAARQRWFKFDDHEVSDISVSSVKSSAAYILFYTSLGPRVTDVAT
USP17 inh = inhibitors of human USP17 deubiquitinase; Ubiquitin carboxyl-terminal hydrolase 17-like protein 5 (Homo sapiens), A8MUK1; purified USP17, Ub-rhodamine cleavage fluorescence, 3 h; inhibition, % at 50 µM; 47,000 compounds, 6.5% hits; AID 1645855, 2021
USP30 block = inhibitors of human USP30 deubiquitinase; Ubiquitin carboxyl-terminal hydrolase 30 (Homo sapiens), Q70CQ3; purified USP30, Ub-rhodamine cleavage fluorescence; inhibition, % at 25 µM; 47,000 compounds, 5.3% hits; AID 1645860, 2021
USP28 inh = inhibitors of human USP28 deubiquitinase; Ubiquitin carboxyl-terminal hydrolase 28 (Homo sapiens), Q96RU2; purified USP28, Ub-rhodamine cleavage fluorescence, 30 min; 47,000 compounds, 3% hits; inhibition, % at 25 µM; AID 1645857, 2021
Numbers stand for hits. Rule as the data show it: active = inhibition above about 30%; inactive = the rest.

How did NC(=O)c1nc(-c2ccccn2)nc2c1[nH]c(=O)n2-c1ccc2c(c1)OCO2 do in these assays?
USP10 inh: inactive; USP8 inh: inactive; USP17 inh: 43; USP30 block: 43; USP28 inh: inactive

Results for Cc1ccc(CN2C[C@H]3C[C@H](C(=O)Nc4cccnc4)[C@@H](C2)O3)cc1 ?
USP10 inh: inactive; USP8 inh: inactive; USP17 inh: inactive; USP30 block: inactive; USP28 inh: inactive

How did C=C1CCC2[C@](C)(CCC[C@]2(C)C(=O)OC)[C@H]1CCc1ccoc1CNC(CCSC)C(=O)O (some centres not stated) do in these assays?
USP10 inh: inactive; USP8 inh: 43; USP17 inh: inactive; USP30 block: inactive; USP28 inh: inactive

Results for O=C(CCCCCn1c(=O)[nH]c2ccccc2c1=O)NCCc1ccc(Cl)cc1 ?
USP10 inh: inactive; USP8 inh: 48.2; USP17 inh: inactive; USP30 block: inactive; USP28 inh: inactive

Results for Cc1cnc(N2CC[C@@H]3[C@@H](CO[C@H]3CNS(C)(=O)=O)C2)nc1 ?
USP10 inh: inactive; USP8 inh: inactive; USP17 inh: inactive; USP30 block: inactive; USP28 inh: inactive

How did CCOc1ccc(CCNC(=O)c2cc3c(s2)CS(=O)(=O)C3)cc1OCC do in these assays?
USP10 inh: inactive; USP8 inh: inactive; USP30 block: inactive; USP28 inh: 39

Results for CCn1cc(CN2CCc3nc(C(C)C)[nH]c(=O)c3CC2)cn1 ?
USP10 inh: inactive; USP8 inh: inactive; USP17 inh: inactive

Results for O=C1CC(C(=O)Nc2ccc3c(c2)OCO3)n2ncc(-c3ccccc3)c2N1 (configuration not stated) ?
USP10 inh: inactive; USP8 inh: 38; USP17 inh: inactive; USP30 block: inactive; USP28 inh: inactive

What do the screens show for `Cn1c(=O)[nH]c(=O)c2c1nc(NCCCO)n2CC(=O)c1ccccc1`?
USP10 inh: inactive; USP8 inh: inactive; USP17 inh: inactive; USP30 block: 40; USP28 inh: inactive

How did O=C(Cc1ccc(F)cc1)Nc1ccc(N2CCOCC2)cc1 do in these assays?
USP10 inh: inactive; USP8 inh: inactive; USP17 inh: inactive; USP30 block: inactive; USP28 inh: inactive

Results for CCn1c(=N)n(CCOc2ccc(F)cc2)c2ccccc21 ?
USP10 inh: inactive; USP8 inh: inactive; USP17 inh: inactive; USP30 block: 39.3; USP28 inh: 96.7

Results for O=C(NCCc1c[nH]c2ccccc12)c1cc2sccc2n1Cc1ccccc1 ?
USP10 inh: inactive; USP8 inh: inactive; USP17 inh: 44; USP30 block: inactive; USP28 inh: inactive

What do the screens show for `COc1ccccc1OCC(=O)Nc1ccc(-c2nc3ccccc3s2)cc1`?
USP10 inh: inactive; USP8 inh: inactive; USP17 inh: inactive; USP30 block: inactive; USP28 inh: inactive

What do the screens show for `Cn1ccc(-c2cc(C(=O)NCc3ccccn3)c3ccccn23)n1`?
USP10 inh: inactive; USP8 inh: 36; USP17 inh: inactive; USP30 block: inactive; USP28 inh: inactive

How did CCOc1ccc(NC(=O)COc2ccc(F)cc2)c2cccnc12 do in these assays?
USP10 inh: inactive; USP8 inh: inactive; USP17 inh: inactive; USP30 block: inactive; USP28 inh: inactive

Results for CC(C)NS(=O)(=O)c1ccc(CCC(=O)Nc2ccc3c(c2)OCCO3)cc1 ?
USP10 inh: inactive; USP8 inh: inactive; USP17 inh: inactive; USP30 block: inactive; USP28 inh: 82

How did O=C(NCCc1cccc(F)c1)c1nc2c(s1)CCCN2C(=O)C1CC1 do in these assays?
USP10 inh: inactive; USP8 inh: inactive; USP17 inh: inactive; USP30 block: inactive; USP28 inh: 37

What do the screens show for `O=C(Cc1cccc(Cl)c1)Nc1cc(-c2ccccn2)no1`?
USP10 inh: inactive; USP8 inh: inactive; USP17 inh: inactive; USP30 block: inactive; USP28 inh: inactive

Results for COC(=O)c1nn(-c2ccc(Cl)cc2)c(=O)cc1Sc1ccc(C)cc1 ?
USP10 inh: inactive; USP8 inh: 53; USP17 inh: inactive; USP30 block: inactive; USP28 inh: inactive

What do the screens show for `COCCN1C(=O)c2ccccc2C(C(=O)Nc2ccccc2F)C12CCCCC2` (configuration not stated)?
USP10 inh: inactive; USP8 inh: inactive; USP17 inh: inactive; USP30 block: inactive; USP28 inh: inactive

How did COc1ccc(OC)c(S(=O)(=O)N2CCn3cccc3C2c2ccccc2F)c1 (configuration not stated) do in these assays?
USP10 inh: inactive; USP8 inh: inactive; USP17 inh: inactive; USP30 block: inactive; USP28 inh: inactive

How did COc1ccc(-c2c3c(nc4c(C#N)c(C)n(-c5ccccc5)c24)CCC3)cc1 do in these assays?
USP10 inh: inactive; USP8 inh: inactive; USP17 inh: inactive; USP30 block: inactive; USP28 inh: inactive

How did Cc1ccc2c(CNCCC3=CCCCC3)c(C(=O)O)n(C)c2c1 do in these assays?
USP10 inh: 71.7; USP8 inh: inactive; USP17 inh: inactive; USP30 block: inactive; USP28 inh: inactive

Results for Cc1ccc(NC(=O)c2cc(=O)n(C)c3c2c(=O)n(C)c(=O)n3C)c(C)c1 ?
USP10 inh: inactive; USP8 inh: inactive; USP17 inh: inactive; USP30 block: 61.1; USP28 inh: inactive

What do the screens show for `N=C1C(c2nc3ccccc3s2)=C(O)CN1Cc1cccc(F)c1`?
USP10 inh: inactive; USP8 inh: inactive; USP17 inh: inactive; USP30 block: inactive; USP28 inh: inactive

What do the screens show for `CCOc1ccc(-c2nc(SCC(=O)Nc3cccc(C)c3)n3[nH]c(=O)cc3n2)cc1`?
USP10 inh: 53.1; USP8 inh: 41.8; USP17 inh: 39.9; USP30 block: inactive; USP28 inh: inactive

What do the screens show for `CO/C=C/C(=O)c1cc2cnc3c(=N)cc(NC(C)=O)c([nH]1)c23`?
USP10 inh: inactive; USP8 inh: 42; USP17 inh: 54; USP30 block: inactive; USP28 inh: 43

What do the screens show for `CCc1cccc(NC(=O)C2=C(C)C(=O)OC23CCN(CC)CC3)c1`?
USP10 inh: inactive; USP8 inh: inactive; USP17 inh: inactive; USP30 block: inactive; USP28 inh: inactive
